Experimental data from a collection of fitness landscapes (doi:10.1126/science.1257360).
The full ranking holds about 140,000 sequences; the median of “enrichment ratio after two sorts for PhoP signalling” is about 0, and the highest 2% start at about 11. Many of the other results were omitted from the sample, so the highest values are more common in it than they were.

B1: PhoQ; a variant is named by its letters at X, in order, P23837 (parent)
chain: MKKLLRLFFPLSLRVRFLLATAAVVLVLSLAYGMVALIGYSVSFDKTTFRLLRGESNLFYTLAKWENNKLHVELPENIDKQSPTMTLIYDENGQLLWAQRDVPWLMKMIQPDWLKSNGFHEIEADVNDTSLLLSGDHSIQQQLQEVREDDDDAEMTHSVAVNVYPATSRMPKLTIVVVDTIPVELKSSYMVWSWFIYVLSANLLLVIPLLWVAAWWSLRPIEALAKEVRELEEHNRELLNPATTRELTSLVRNLNRLLKSERERYDKYRTTLTDLTHSLKTPLXXLQXXLRSLRSEKMSVSDAEPVMLEQISRISQQIGYYLHRASMRGGTLLSRELHPVAPLLDNLTSALNKVYQRKGVNISLDISPEISFVGEQNDFVEVMGNVLDNACKYCLEFVEISARQTDEHLYIVVEDDGPGIPLSKREVIFDRGQRVDTLRPGQGVGLAVAREITEQYEGKIVAGESMLGGARMEVIFGRQHSAPKDE

Variants of: B1
Experiment: enrichment ratio after two sorts for PhoP signalling (ratio (wild type AVST 3.29)); higher = more functional
Conditions: with PhoP (E. coli)

Row | Variant | enrichment ratio
1 | KRHD | ≤ 0.25
2 | LMWD | ≤ 0.25
3 | GELF | 9.93
4 | GETI | 11.6
5 | GELH | 11.9
6 | GETK | ≤ 0.25
7 | GYLG | ≤ 0.25
8 | GETC | 3.51
9 | GETH | ≤ 0.25
10 | GELM | 15.9
11 | GYLH | ≤ 0.25
12 | GENS | ≤ 0.25
13 | GELG | 22.4
14 | GEKA | ≤ 0.25
15 | HGYA | ≤ 0.25
16 | STTP | ≤ 0.25
17 | YKHK | ≤ 0.25
18 | SYEL | ≤ 0.25
19 | TAIS | 0.325
20 | NLWP | ≤ 0.25
21 | RDCA | ≤ 0.25
22 | EMPC | ≤ 0.25
23 | PMHF | ≤ 0.25
24 | DDQI | ≤ 0.25
25 | PLHV | ≤ 0.25
26 | KPNT | ≤ 0.25

Row | Variant | enrichment ratio
27 | RISY | ≤ 0.25
28 | GELA | 18.1
29 | GELS | 8.59
30 | GEWI | ≤ 0.25
31 | ASCY | 0.505
32 | LYCM | ≤ 0.25
33 | SGIV | 7.69
34 | ANIQ | 11
35 | HVDI | ≤ 0.25
36 | WNPW | ≤ 0.25
37 | TEYY | 10.3
38 | TECA | 0.528
39 | TEAI | 20.4
40 | TECQ | 12.3
41 | TECS | 26.8
42 | NECG | ≤ 0.25
43 | TECI | 2.38
44 | TEEG | 9.76
45 | NEAI | ≤ 0.25
46 | NECQ | ≤ 0.25
47 | TECG | 15.7
48 | TEGQ | ≤ 0.25
49 | KAWS | ≤ 0.25
50 | GAMP | ≤ 0.25
51 | KTEG | ≤ 0.25
52 | STDK | ≤ 0.25

Row | Variant | enrichment ratio
53 | AAVN | ≤ 0.25
54 | KDFG | ≤ 0.25
55 | QECV | 8.7
56 | MECW | ≤ 0.25
57 | NECW | ≤ 0.25
58 | TECW | 37.6
59 | TECV | 22.2
60 | TPKM | ≤ 0.25
61 | LMLV | ≤ 0.25
62 | GRQP | ≤ 0.25
63 | FCMS | ≤ 0.25
64 | VYMI | ≤ 0.25
65 | KCMI | ≤ 0.25
66 | VCMI | 17.6
67 | NSMI | 2.19
68 | FCMI | 33.7
69 | FEMI | 13
70 | FEMW | ≤ 0.25
71 | YTMI | 6.21
72 | FEMD | ≤ 0.25
73 | FTPA | 0.426
74 | FTMI | 13.1
75 | PKDI | ≤ 0.25
76 | LYLD | ≤ 0.25
77 | HNKV | ≤ 0.25
78 | VKIK | ≤ 0.25

Row | Variant | enrichment ratio
79 | ALCW | 6.49
80 | YKFA | ≤ 0.25
81 | VGHR | ≤ 0.25
82 | HQYF | ≤ 0.25
83 | GGVV | ≤ 0.25
84 | MEVV | 2.27
85 | TEVV | 12.9
86 | GETD | ≤ 0.25
87 | SLVV | 1.38
88 | FCVV | ≤ 0.25
89 | FEVV | 11.9
90 | NEVV | ≤ 0.25
91 | SQVV | 8.77
92 | MAVV | ≤ 0.25
93 | GEVV | 17.2
94 | SEVV | 13.1
95 | NFKG | ≤ 0.25
96 | QAIA | ≤ 0.25
97 | KYGI | ≤ 0.25
98 | SRGI | ≤ 0.25
99 | SCGI | 12.6
100 | SNGI | 12.1
101 | STGI | 4.79
102 | SNFP | ≤ 0.25
103 | FMGW | ≤ 0.25
104 | HQYK | ≤ 0.25

Row | Variant | enrichment ratio
105 | SCAT | 16.1
106 | SCLT | 13.3
107 | SWLN | ≤ 0.25
108 | SCLS | 9.62
109 | SCNT | ≤ 0.25
110 | SCVN | 11.1
111 | SCIT | 1.21
112 | SCLA | 11.8
113 | SCVA | 4.93
114 | SCLN | 11.7
115 | SCVT | 1.01
116 | SCDT | ≤ 0.25
117 | PRNP | ≤ 0.25
118 | AWLY | ≤ 0.25
119 | SHFY | ≤ 0.25
120 | VDWL | ≤ 0.25
121 | MMEY | ≤ 0.25
122 | EQTE | ≤ 0.25
123 | FQTE | ≤ 0.25
124 | TQQK | ≤ 0.25
125 | KSTE | ≤ 0.25
126 | TQTE | 26.4
127 | SQTE | 26.5
128 | YTEA | ≤ 0.25
129 | PPGL | ≤ 0.25
130 | VGLC | 16.6

Row | Variant | enrichment ratio
131 | GGLC | 4.03
132 | AALC | 13.9
133 | VYLC | ≤ 0.25
134 | AGLC | 12.4
135 | NALC | ≤ 0.25
136 | TGLC | 10
137 | VFLC | ≤ 0.25
138 | YALC | 3.77
139 | NNPM | ≤ 0.25
140 | QKWG | ≤ 0.25
141 | ASFD | ≤ 0.25
142 | KIHF | ≤ 0.25
143 | NGVA | ≤ 0.25
144 | KLRA | ≤ 0.25
145 | QKAC | ≤ 0.25
146 | SLAC | 2.46
147 | DMAC | ≤ 0.25
148 | YWAC | ≤ 0.25
149 | SEAC | 19.8
150 | STAC | 4.33
151 | MKAC | ≤ 0.25
152 | NEAC | 15.1
153 | MMAC | 3.29
154 | QEAC | 16
